Most compounds without a hit are left out; they make up all but 2.9% or so of the library.
Peg3 promoter: Peg3 promoter-driven luciferase inhibitors, primary screen, cell-based, HeLa, luciferase luminescence; AID 588405, 2011; 360,000 compounds, 1.7% hits; HeLa PEG-Prom luciferase reporter, overnight; inhibition, % at 20 µM;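 active = inhibition of at least 50% at 20 µM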
EBV LMP1 NFkB: EBV LMP1-driven NF-kappaB luciferase reporter inhibitors, primary screen, cell-based, luminescence, single point; 350,000 compounds, 0.69% hits; inhibition, % at 12.5 µM; AID 504558, 2011; LMP1-induced NF-kappaB luciferase reporter cells; in the data active = inhibition above about 41%
TRPM1 prom inh: inhibitors of MITF-dependent TRPM1 promoter reporter, primary screen, cell-based, SK-MEL-5, single point, luciferase; SK-MEL-5 TRPM1 promoter luciferase, 24 h; inhibition, % at 12.5 µM; 330,000 compounds, 0.83% hits;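 active = mean inhibition across replicates of 60% or more, whatever share of single replicates reaches that level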
KKLEB cytotox: cytotoxicity in KKLEB CF airway cells, primary screen, cytotoxicity control for CF NF-kB inhibitor project, cell-based, uHTS, fluorescence assay plates; KKLEB CF airway cells viability, ATPlite luminescence, overnight; active compounds read low; cells stimulated with P. aeruginosa culture filtrate; activity change (cytotoxicity), % at 5 µM; 360,000 compounds, 0.36% hits;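 active = corrected activity change at or below -50% at 5 µM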
Shn3 inh set2: reduction of Shn3 3'UTR firefly luciferase signal, primary screen, Schnurri-3 inhibitor project, cell-based, Clone20 osteoblasts, set 2 | 360,000 compounds, 0.52% hits | Clone20 osteoblast Shn3 3'UTR firefly luciferase, 24 h | AID 588674, 2011 | inhibition, % at 12.5 µM;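 active = mean inhibition of at least 75% with every replicate also reaching 75%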
CF NFkB block: inhibitors of PAF-induced NF-kB signaling, primary screen, cell-based, GFP fluorescence, uHTS; 360,000 compounds, 0.86% hits; inhibition, % at 5 µM; AID 588850, 2011; KKLEB NF-kB-GFP reporter, GFP fluorescence overnight;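 active = at least 50% inhibition at 5 µM, scaled per plate between neutral and stimulator controls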;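 note: PAF is a Pseudomonas aeruginosa culture filtrate used as stimulus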
Each line names hits and unclear results; the compound was inactive in the other large screens.

COc1cccc(S(=O)(=O)N(C)C[C@H]2OCc3cnnn3CCCC(=O)N([C@H](C)CO)C[C@@H]2C)c1	none (no result: TRPM1 prom inh)
CC1(C)Cc2c(c(N3CCOCC3)nc3snc(N)c23)CO1	Peg3 promoter 65
Cn1nnnc1Sc1ncnc2scc(-c3cccs3)c12	EBV LMP1 NFkB 53, TRPM1 prom inh 88 (no result: Peg3 promoter, KKLEB cytotox, CF NFkB block)
COc1ccccc1N(C)S(=O)(=O)c1ccc(C(=O)NC(C)(C)C)cc1	none
COc1cnn(-c2ccc(C)cc2)c(=O)c1SCc1ccccc1	EBV LMP1 NFkB 47
O=C(Nc1ccc(N2CCCCC2)cc1)c1ccccn1	Peg3 promoter 90.7, EBV LMP1 NFkB 75.4, TRPM1 prom inh 82.2, KKLEB cytotox -76.9
c1cc(-c2ccc(N3CCOCC3)cc2)n2ccnc2c1	none (no result: EBV LMP1 NFkB, TRPM1 prom inh)
Nc1ccc(N=Nc2ccccc2)c(N)n1	CF NFkB block 63
O=c1[nH]c(=S)c2[nH]c(=S)n(-c3ccccc3)c2[nH]1	none
COC(=O)c1ccc2nc(NC(=O)C(C)(C)C)sc2c1	KKLEB cytotox -50
CC(C)(C)S(=O)N1Cc2cc(C(=O)N3CCc4ccccc4C3)nc(-c3cccc(-c4ccncc4)c3)c2[C@H]1CCO (stereo partly drawn)	none (no result: EBV LMP1 NFkB, TRPM1 prom inh)
Cc1ccccc1-c1cc2nc(NCCN3CCCC3)n(C)c(=O)c2s1	none (no result: EBV LMP1 NFkB, TRPM1 prom inh)
CSc1ccc(NC(=O)C2(C)CCN2C(=O)c2cc(C)n(C)n2)cc1 (stereo not drawn)	none (no result: EBV LMP1 NFkB, TRPM1 prom inh)
C=CC[n+]1c(-c2ccc(OCC)cc2)csc1NNC(=O)Nc1ccccc1	Shn3 inh set2 88
CSC1=NC(=O)/C(=C\c2cccc3ccccc23)S1	Peg3 promoter 56
Nc1cc(N)nc(SCC(=O)c2ccc3c(c2)NC(=O)CO3)n1	EBV LMP1 NFkB 44.4
CCc1cccc(C)c1NC(=S)NCCc1c(C)[nH]c2ccc(C)cc12	Peg3 promoter 51
CCCOc1ccc2oc(=O)c3c(c2c1)CCCN3C(=O)CN1CCN(c2ncccn2)CC1	Shn3 inh set2 93.6
COc1ccc(CC(=O)Nc2cccc(-c3nnc(-c4ccc(C)cc4)o3)c2)cc1OC	Peg3 promoter 111, TRPM1 prom inh 62
COc1ccc(N/C(N)=N/c2nc(C)cc(C)n2)cc1	none (no result: TRPM1 prom inh)
Cc1ccc(S(=O)(=O)N2C[C@H]3C(=O)C[C@@H]4C(=O)N(c5ccccc5)C(=O)[C@@H]4[C@@H]3C[C@H]2c2cccc(Cl)c2)cc1	none (no result: EBV LMP1 NFkB, TRPM1 prom inh)
CC(C)(C)c1ccc(S(=O)(=O)/N=C2\C=C(NS(=O)(=O)c3ccccc3)C(=O)c3ccccc32)cc1	CF NFkB block 82
CCOC(=O)C1(C)CCCN(C(=O)c2cccc3ccccc23)C1 (stereo not drawn)	none (no result: EBV LMP1 NFkB, TRPM1 prom inh)
Cc1nc(SCC(=O)Nc2ccc(CN3CCCC3)cc2)c2c(C)c(C)sc2n1	Peg3 promoter 85, TRPM1 prom inh 77
Oc1cc(-c2cccnc2)cc2cccnc12	Shn3 inh set2 89.1
COCCN1C[C@@H](CO)O[C@@H](n2cnc3c(NC4CCCC4)ncnc32)C1	none (no result: EBV LMP1 NFkB, TRPM1 prom inh)
O=C(NCc1cc(C(F)(F)F)ccc1Cl)c1cccc2c1C(=O)c1ccc(N3CCCCC3)cc1S2(=O)=O	none
CCN1C(=O)[C@H]2[C@@H](c3ccc(C(F)(F)F)cc3)N[C@]3(CCCN(CC4CCCCC4)C3=O)[C@H]2C1=O	none (no result: TRPM1 prom inh)
COc1cc(O)cc(O)c1C(=O)/C=C/c1ccccc1	CF NFkB block 52
CC(C)CC1NC(=O)c2cccnc2-n2c1nc1cc(F)ccc1c2=O (stereo not drawn)	none (no result: TRPM1 prom inh)
O=C1CC(=O)N(C2CCCCC2)C(=O)N1c1ccccc1S(=O)(=O)Oc1ccccc1	none (no result: EBV LMP1 NFkB, TRPM1 prom inh)
CC1(C)C2CC[C@]3(C)C(CC=C4[C@@H]5C[C@@](C)(CO)[C@@H](O)C[C@]5(C(=O)O)CC[C@]43C)[C@@]2(C)CC[C@@H]1O (stereo partly drawn)	none (no result: EBV LMP1 NFkB, TRPM1 prom inh)

Source: PubChem
